# Only some compounds are listed: those with a hit (about 4.5% of all), similar ones and a draw of the others.
# Jurkat NFkB inh: inhibitors of induced NF-kB luciferase reporter, primary screen, TCR NF-kB activation inhibitor project, cell-based, luminescence, uHTS | 330,000 tested, 0.53% active | inhibition, % at 4 µM | Jurkat, PMA/ionomycin-induced NF-kB luciferase reporter; in the data active = inhibition above about 50%
# Mdm2 MdmX PPI: inhibitors of human Mdm2-MdmX association, primary screen, cell-based, luminescence, split luciferase, SaOS-2, uHTS | Protein Mdm4 (Homo sapiens) + E3 ubiquitin-protein ligase Mdm2 (Homo sapiens), … | SaOS-2 split-luciferase Mdm2/MdmX complementation | inhibition, % at 8 µM | 330,000 tested, 3% active | AID 485346, 2010;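 active = inhibition of at least 50% at 8 µM in the primary screen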
# Target sequence (O15151 whole entry, looked up): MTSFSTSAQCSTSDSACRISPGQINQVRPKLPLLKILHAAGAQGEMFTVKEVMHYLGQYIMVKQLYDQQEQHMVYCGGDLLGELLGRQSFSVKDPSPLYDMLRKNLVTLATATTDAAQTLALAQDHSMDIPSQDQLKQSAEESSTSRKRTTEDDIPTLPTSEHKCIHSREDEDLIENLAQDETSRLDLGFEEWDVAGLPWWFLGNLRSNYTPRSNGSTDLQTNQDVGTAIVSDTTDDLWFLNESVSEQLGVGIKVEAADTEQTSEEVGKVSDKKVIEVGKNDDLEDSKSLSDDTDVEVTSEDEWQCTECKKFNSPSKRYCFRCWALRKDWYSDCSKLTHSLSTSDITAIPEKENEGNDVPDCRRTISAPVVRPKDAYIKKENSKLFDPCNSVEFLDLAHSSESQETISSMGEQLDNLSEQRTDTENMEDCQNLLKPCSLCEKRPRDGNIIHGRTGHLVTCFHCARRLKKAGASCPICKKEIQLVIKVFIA
# Target sequence (Q00987 whole entry, looked up): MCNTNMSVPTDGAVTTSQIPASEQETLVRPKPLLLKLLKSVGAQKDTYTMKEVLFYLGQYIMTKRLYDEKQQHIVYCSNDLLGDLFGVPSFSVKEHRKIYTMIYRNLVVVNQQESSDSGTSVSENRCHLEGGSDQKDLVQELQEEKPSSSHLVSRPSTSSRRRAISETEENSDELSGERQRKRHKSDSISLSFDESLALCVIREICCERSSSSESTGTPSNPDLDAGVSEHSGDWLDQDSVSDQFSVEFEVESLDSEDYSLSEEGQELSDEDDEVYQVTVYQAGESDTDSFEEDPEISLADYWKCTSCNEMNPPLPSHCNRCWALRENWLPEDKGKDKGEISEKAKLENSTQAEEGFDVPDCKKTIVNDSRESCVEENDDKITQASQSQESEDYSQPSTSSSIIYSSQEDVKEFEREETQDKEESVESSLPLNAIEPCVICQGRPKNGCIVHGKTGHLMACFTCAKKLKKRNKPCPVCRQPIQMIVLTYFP
# CSC inhib: cancer stem cell viability inhibitors, primary screen, luminescence; cancer stem cell-like cells viability; inhibition, % at 7.5 µM; 300,000 tested, 1.1% active; AID 2717, 2010; in the data active = inhibition above about 75%; inconclusive = no clear call, values can overlap the other calls; tested in HMLE shEcad cells
# Gli-Sufu block: Gli-Sufu pathway antagonists, primary screen, luciferase luminescence, Sufu-KO-LIGHT cells, uHTS | Sufu-KO-LIGHT fibroblasts, Gli luciferase reporter luminescence | inhibition, % at 5 µM | 340,000 tested, 0.74% active | AID 588413, 2011;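 active = inhibition above about 55%, limit read from the data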;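 also: 0% = DMSO-treated cells and 100% = wells with medium but no cells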
# 697 NFkB inh: inhibitors of PMA/ionomycin-induced NF-kB reporter, 697 cells, primary screen, B-cell NF-kB inhibitor project, cell-based, luminescence, uHTS | AID 435022, 2010 | 697 B-cell NF-kB luciferase reporter, 16 h | inhibition, % at 4 µM | 330,000 tested, 0.33% active; in the data active = inhibition above about 35%
# aSyn UTR inh: MLPCN primary screen, SNCA 5' untranslated region | alpha-synuclein 5'UTR reporter, inhibitor activity | inhibition, % (tested at 7.5 µM) | 300,000 tested, 0.82% active | AID 1813, 2009; in the data active = inhibition above about 60%; inconclusive = no clear call, values can overlap the other calls;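 also: H4 neuroglioblastoma cells stably carrying SNCA 5'UTR luciferase fusion; 0% = DMSO wells and 100% = positive control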
# Mdm2 MdmX conf: Mdm2-MdmX complex disruptors, retested hits, confirmation, luminescence, single concentration; shares compounds with Mdm2 MdmX PPI; Mdm2-MdmX binding, luminescent assay; inhibition, % at 8 µM; 10,000 tested, 55% active; in the data active = inhibition above about 40%
# Full FLuc ctr: full-length luciferase signal inhibition, confirmation, counter-screen for Mdm2/MdmX interaction inhibitor project, cell-based, single concentration, SaOS-2 | 6,200 tested, 77% active | shares compounds with Mdm2 MdmX PPI | SaOS-2 full-length luciferase counterscreen, luminescence | inhibition, % at 8 µM;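 active = mean inhibition at 8 µM reaching about 37%, which flags the compound as non-specific, limit read from the data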;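 also: p53-null SaOS-2 cells with luciferase driven by a doxycycline-inducible promoter; compound on cells about two nights before reading with doxycycline added after day one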
# Starred values were filed as active, the others as inactive; i = inactive; ? = inconclusive; . = no result shown.
SMILES,Jurkat NFkB inh,Mdm2 MdmX PPI,CSC inhib,Gli-Sufu block,697 NFkB inh,aSyn UTR inh,Mdm2 MdmX conf,others
Cc1c(C(=O)Nc2ccc(F)cc2)oc2ccc(S(=O)(=O)N3CC(C)CC(C)C3)cc12 (stereo not drawn),29,64*,23,18,-3,-11,39,Full FLuc ctr=69*
N#Cc1ccccc1NC(=O)COC(=O)/C=C/c1cn(-c2ccccc2)nc1-c1ccc(Cl)cc1,.,.,.,4,.,.,.,
COc1ccccc1NC(=O)c1ccc2c(c1)N(CC(=O)NC(C)C)C(=O)C(C)(C)O2,-5,17,-10,-18,18,5,.,
Cc1cc(C)n2nc(NCc3cccc(Br)c3)nc2n1,-3,17,-14,-20,-3,-12,.,
COc1ccc(-c2nc(N/N=C(\C)c3ccc(O)cc3)c3ccccc3n2)cc1,-18,86*,66,-24,-20,-92,-22,
C=CCNC(=O)c1ccc(-c2nc(-c3ccc(Cl)c(Cl)c3)cs2)cc1,7,52*,-9,-6,-146,9,25,
CCN(CC(=O)N1CCCC1)S(=O)(=O)c1ccc(OC)cc1,0,13,.,-4,1,-2,.,
CCN(CC)S(=O)(=O)c1ccc(OC(C)C)c(NC(=O)c2c3c(nc4ccccc24)CCN(Cc2ccccc2)C3)c1,11,55*,.,20,2,23,54*,Full FLuc ctr=80*
CN1CCN(c2ccc([N+](=O)[O-])cc2/C=N/NC(=O)c2cccc([N+](=O)[O-])c2)CC1,-5,51*,22,.,22,13,-4,
Cn1cc(C(=O)N/N=C/c2ccc(Br)c([N+](=O)[O-])c2)c2ccccc21,3,51*,6,0,1,-16,19,
COc1ccc(NC(=O)c2nnn(CC(=O)Nc3ccccc3OC)c2N)c(OC)c1,-1,68*,0,-10,1,-11,-2,
CCC(=O)Nc1nnc(SCC(=O)Nc2ccc3c(c2)OCCO3)s1,-16,11,.,-6,9,-7,.,
COc1ccc(C(=O)NNC(=O)C23CC4CC(CC(C4)C2)C3)cc1OC,3,-23,-9,-3,30,.,.,
CCN(CC1CCCN(CCc2cccc(OC)c2)C1)C(=O)c1ccoc1C (stereo not drawn),5,20,-13,34,-6,-22,.,
O=C(/C=C/c1ccccc1)NC(NC(=S)Nc1cc(Cl)ccc1Cl)C(Cl)(Cl)Cl (stereo not drawn),-20,89*,?,10,-32,-16,87*,Full FLuc ctr=31
COc1ccc(/C=N\NC(=O)c2ccccc2Cl)cc1COc1c(F)c(F)c(F)c(F)c1F,8,56*,72,-3,-12,2,22,
COc1ccc(CN(C)CC(=O)Nc2ccccc2C(F)(F)F)c(OC)c1,0,-20,-5,-3,7,3,.,
CC1=C/C(=N\OS(=O)(=O)c2ccccc2)C(C(C)C)=CC1=O,.,.,62,7,.,.,.,
O=C(NC(NC(=S)Nc1c(Cl)cccc1Cl)C(Cl)(Cl)Cl)c1cccc([N+](=O)[O-])c1 (stereo not drawn),5,58*,51,18,2,10,50*,Full FLuc ctr=76*
COc1cc(/C=N/Nc2ccccc2)ccc1O,-12,-27,41,-2,17,-8,.,
CN(c1ccccc1)S(=O)(=O)c1ccc(C(=O)Nc2nnc(-c3ccco3)o2)cc1,-14,36,67,-3,-17,17,.,
S=C(NCc1ccccc1)Nc1ccc(Cl)cc1,-12,3,-19,-5,1,2,.,
O=C(CCl)Nc1cccc(-c2cnc3ccccc3n2)c1,27,97*,41,-20,-74,i,99*,Full FLuc ctr=55*
Cc1ccc2[nH]c(=O)c(COC(=O)c3cccs3)cc2c1,-1,51*,.,4,21,2,9,
O=C(COc1cccc(-n2cnnn2)c1)Nc1ccccc1,-7,-3,-3,2,5,-14,.,
SMILES,Jurkat NFkB inh,Mdm2 MdmX PPI,CSC inhib,Gli-Sufu block,697 NFkB inh,aSyn UTR inh,Mdm2 MdmX conf,others
Oc1c(CNc2ccccc2)cc(COCc2ccccc2)c2cccnc12,10,70*,.,3,-29,.,45*,Full FLuc ctr=79*
CCOC(=O)c1ccccc1NC(=O)CSc1ccc(-c2ccccn2)nn1,-21,75*,-3,6,0,69*,77*,Full FLuc ctr=36*
COC(=O)C(c1cc(OC)c(O)c(OC)c1)(N1CCNC(C)C1)C(F)(F)F (stereo not drawn),-1,10,-15,23,3,-7,.,
Cn1c(CNC(=O)c2ccc3c(c2)OCO3)nnc1SCC(=O)Nc1ccc(F)cc1,14,2,-6,-7,15,-3,.,
C=C1[C@@H](O)[C@H](Cc2ccccc2)N(Cc2ccccc2Br)S1(=O)=O,.,.,.,1,.,.,.,
Cc1ccccc1C1CC(c2cccs2)Nc2nnnn21 (stereo not drawn),5,8,-9,38,3,16,.,
CC(C)c1nnc(NC(=O)CCC(=O)N2CCN(Cc3ccc(F)cc3)CC2)s1,-2,18,1,-5,-17,16,.,
CC(C)c1nc2sc3c(NCc4ccccc4)ncnc3c2c2c1COC(C)(C)C2,-9,18,29,12,-6,56,.,
CSc1ccccc1NC(=O)CSc1nnc(Cc2ccccc2)o1,18,7,.,6,15,-14,.,
CC(=O)Nc1ccc(Nc2cc(C)nc3c(-c4ccc(Cl)cc4)c(C)nn23)cc1,-5,31,69,-3,2,9,.,
Cc1ccccc1NC(=O)c1ccc(N/N=C/c2ccccc2O)c([N+](=O)[O-])c1,28,74*,7,21,2,8,22,Full FLuc ctr=62*
Oc1cccc(C(Nc2nccs2)c2ccc3cccnc3c2O)c1 (stereo not drawn),49,77*,110*,23,-49,132*,81*,Full FLuc ctr=21
